Measurements from PubChem BioAssay (Tox21).
Results filed as inconclusive are left out. Entries that show only a call come without a potency. Calls of active or inactive are those of the source. Unless noted, the call rests on the fitted dose curve; in most records, active means well fitted cell-killing curve with a large enough effect in the repeat runs; inconclusive means weak or mixed curves; inactive means no such curve, though single readings can be large or run the other way.

Assay: qHTS assay for small molecule activators of the heat shock response signaling pathway (AID 743210; active means well fitted activation curve with a large enough effect in the signal ratio in the repeat runs, with a control signal flat, not every such curve was filed as active; the % refers to the signal ratio)
Settings: HeLa HSE-bla reporter, beta-lactamase ratio, 5 h; series mostly up to 62.6 µM
In short: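 HSE-bla HeLa cells (beta-lactamase reporter under heat shock response elements) were exposed to compounds for 5 h at 37 C, then loaded with LiveBLAzer B/G FRET substrate for 2.5 h at room temperature before fluorescence reading.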
Potency means the concentration at half of the fitted maximal effect.

Which Potency does the source give for `NNS(=O)(=O)c1ccc(Oc2ccc(S(=O)(=O)NN)cc2)cc1` here?
The Potency was “inactive”.

For `CC1=C(CC(=O)O)c2cc(F)ccc2/C1=C\c1ccc(S(C)(=O)=O)cc1`, which Potency is on record?
The Potency was “inactive”.

Which Potency does the source give for `CN(C)C(=O)NC1(c2ccccc2)CCN(CCC[C@]2(c3ccc(Cl)c(Cl)c3)CCCN(C(=O)c3ccccc3)C2)CC1` here?
The Potency was “inactive”.

For `OCC(CBr)(CBr)CBr`, which Potency is on record?
The Potency was “inactive”.

With `O=c1oc2c(O)c(O)cc3c(=O)oc4c(O)c(O)cc1c4c23` as the molecule, how does the Potency read?
Its Potency is “inactive”.

Which Potency does the source give for `O=C1CCCc2ccccc21` here?
The Potency was “inactive”.

Which Potency does the source give for `CCOc1ccccc1N` here?
Its Potency is “inactive”.

Which Potency does the source give for `CN1CCC[C@@H]1Cc1c[nH]c2ccc(CCS(=O)(=O)c3ccccc3)cc12` here?
Its Potency is “inactive”.

With `CN1[C@@H]2CC[C@H]1CC(OC(=O)c1c[nH]c3ccccc13)C2` (some centres not stated) as the molecule, how does the Potency read?
The Potency was “inactive”.

For `O=[N+]([O-])c1nccn1CO[C@@H](CO)[C@H](O)CO`, which Potency is on record?
The Potency was “inactive”.

With `CNCCC(Oc1ccccc1OC)c1ccccc1` (configuration not stated) as the molecule, how does the Potency read?
Its Potency is “inactive”.

Which Potency does the source give for `OCc1ccccc1O` here?
The Potency was “inactive”.

With `CCCOCCC` as the molecule, how does the Potency read?
The Potency was “inactive”.

Which Potency does the source give for `NC(=O)Cc1cccc(C(=O)c2ccccc2)c1N` here?
Its Potency is “inactive”.

With `Cc1cc(S(=O)(=O)O)c(N)cc1Cl` as the molecule, how does the Potency read?
The Potency was “inactive”.

Which Potency does the source give for `OC[C@H]1O[C@@H](O[C@H]2[C@H](O)[C@@H](O)[C@H](O)O[C@@H]2CO)[C@H](O)[C@@H](O)[C@H]1O` here?
The Potency was “inactive”.

With `CCCCC(=O)O[C@]1(C(=O)CO)[C@H](C)C[C@H]2[C@@H]3CCC4=CC(=O)C=C[C@]4(C)[C@@]3(F)[C@@H](O)C[C@@]21C` as the molecule, how does the Potency read?
Its Potency is “inactive”.

For `CCCCCCCCCCCCOCCOS(=O)(=O)O`, which Potency is on record?
Its Potency is “inactive”.

Which Potency does the source give for `CC1(O)CSC(C)(O)CS1` (configuration not stated) here?
Its Potency is “inactive”.

With `CCCCNC(=S)NCCCC` as the molecule, how does the Potency read?
Its Potency is 23.6 µM (active).

Which Potency does the source give for `COC(=O)N[C@H](C(=O)N[C@@H](Cc1ccccc1)[C@@H](O)CN(Cc1ccc(-c2ccccn2)cc1)NC(=O)[C@@H](NC(=O)OC)C(C)(C)C)C(C)(C)C` here?
Its Potency is “inactive”.

For `Cn1cnc2c(F)c(Nc3ccc(Br)cc3Cl)c(C(=O)NOCCO)cc21`, which Potency is on record?
Its Potency is “inactive”.

Which Potency does the source give for `O=C(Cl)c1cccc([N+](=O)[O-])c1` here?
Its Potency is “inactive”.

For `CC(C)Nc1nc(N)nc(Cl)n1`, which Potency is on record?
Its Potency is “inactive”.

Which Potency does the source give for `O=C(O[C@@H](C(=O)O)[C@@H](OC(=O)c1ccccc1)C(=O)O)c1ccccc1` here?
Its Potency is “inactive”.

With `CC[C@H]1CC[C@H](NCc2cc3c(cc2OC)[C@H]2C[C@H]2C(=O)N3C)[C@H](c2ccccc2)N1` as the molecule, how does the Potency read?
Its Potency is “inactive”.

For `NC1=NCC2c3ccccc3Cc3ccccc3N12` (configuration not stated), which Potency is on record?
Its Potency is “inactive”.

With `CC1=NN(c2cc(Cl)c(S(=O)(=O)O)cc2Cl)C(=O)C1N=Nc1ccc(S(=O)(=O)O)cc1` (configuration not stated) as the molecule, how does the Potency read?
Its Potency is “inactive”.

With `CCC(=O)c1ccc2c(c1)N(CCCN(C)C)c1ccccc1S2` as the molecule, how does the Potency read?
Its Potency is “inactive”.

For `CN1CCN(C2=Nc3cc(F)ccc3Cc3ccccc32)CC1`, which Potency is on record?
Its Potency is “inactive”.

Assay: qHTS assay to identify small molecule agonists of the peroxisome proliferator-activated receptor delta (PPARd) signaling pathway - cell viability counter screen (AID 743211); further: nearly all actives have a fitted effect of over 55% in size
Settings: PPARd-bla HEK293H viability, CellTiter-Glo luminescence, 17 h; series mostly up to 62.6 µM
In short: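 Luminescent ATP viability assay (CellTiter-Glo, 30 min RT) in UAS-bla HEK293H cells carrying the PPAR delta reporter construct, 3000 cells/well, after a 17 h compound treatment at 37 C.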

With `NNS(=O)(=O)c1ccc(Oc2ccc(S(=O)(=O)NN)cc2)cc1` as the molecule, how does the Potency read?
Its Potency is “inactive”.

With `CC1=C(CC(=O)O)c2cc(F)ccc2/C1=C\c1ccc(S(C)(=O)=O)cc1` as the molecule, how does the Potency read?
Its Potency is “inactive”.

For `CN(C)C(=O)NC1(c2ccccc2)CCN(CCC[C@]2(c3ccc(Cl)c(Cl)c3)CCCN(C(=O)c3ccccc3)C2)CC1`, which Potency is on record?
The Potency was 9.28 µM (active).

With `CC(C)=CCCC(C)CCOC=O` (configuration not stated) as the molecule, how does the Potency read?
Its Potency is “inactive”.

For `OCC(CBr)(CBr)CBr`, which Potency is on record?
The Potency was “inactive”.

For `NC(Cc1ccc(F)cc1)C(=O)O` (configuration not stated), which activity change, negative = cytotoxicity is on record?
Its activity change, negative = cytotoxicity is -0.221% [at 5.95 µM] (inactive).

For `O=c1oc2c(O)c(O)cc3c(=O)oc4c(O)c(O)cc1c4c23`, which Potency is on record?
The Potency was “inactive”.

For `O=C1CCCc2ccccc21`, which Potency is on record?
Its Potency is “inactive”.

For `CCOc1ccccc1N`, which Potency is on record?
Its Potency is “inactive”.

Which Potency does the source give for `O=c1[nH]c(=O)n([C@H]2C[C@H](O)[C@@H](CO)O2)cc1C(F)(F)F` here?
Its Potency is “inactive”.

With `CN1CCC[C@@H]1Cc1c[nH]c2ccc(CCS(=O)(=O)c3ccccc3)cc12` as the molecule, how does the Potency read?
The Potency was “inactive”.

Which Potency does the source give for `CN1[C@@H]2CC[C@H]1CC(OC(=O)c1c[nH]c3ccccc13)C2` (some centres not stated) here?
Its Potency is “inactive”.

Which Potency does the source give for `Nc1ccc(Oc2ccc(N)c(N)c2)cc1` here?
Its Potency is “inactive”.

With `O=[N+]([O-])c1nccn1CO[C@@H](CO)[C@H](O)CO` as the molecule, how does the Potency read?
The Potency was “inactive”.

Which Potency does the source give for `CNCCC(Oc1ccccc1OC)c1ccccc1` (configuration not stated) here?
Its Potency is “inactive”.

For `OCc1ccccc1O`, which Potency is on record?
The Potency was “inactive”.

For `CCCOCCC`, which Potency is on record?
Its Potency is “inactive”.

For `NC(=O)Cc1cccc(C(=O)c2ccccc2)c1N`, which Potency is on record?
Its Potency is “inactive”.

For `Cc1cc(S(=O)(=O)O)c(N)cc1Cl`, which Potency is on record?
The Potency was “inactive”.

With `OC[C@H]1O[C@@H](O[C@H]2[C@H](O)[C@@H](O)[C@H](O)O[C@@H]2CO)[C@H](O)[C@@H](O)[C@H]1O` as the molecule, how does the Potency read?
The Potency was “inactive”.

Which Potency does the source give for `CC1=C2[C@H](/C=C(\C)C(=O)O)CC[C@@H](C)[C@H]2CC1` here?
Its Potency is “inactive”.

With `CCCCC(=O)O[C@]1(C(=O)CO)[C@H](C)C[C@H]2[C@@H]3CCC4=CC(=O)C=C[C@]4(C)[C@@]3(F)[C@@H](O)C[C@@]21C` as the molecule, how does the Potency read?
The Potency was “inactive”.

With `CC1(O)CSC(C)(O)CS1` (configuration not stated) as the molecule, how does the Potency read?
Its Potency is “inactive”.

Which Potency does the source give for `COC(=O)c1ccc2cc(C(=O)OC)ccc2c1` here?
Its Potency is “inactive”.

Which Potency does the source give for `COC(=O)N[C@H](C(=O)N[C@@H](Cc1ccccc1)[C@@H](O)CN(Cc1ccc(-c2ccccn2)cc1)NC(=O)[C@@H](NC(=O)OC)C(C)(C)C)C(C)(C)C` here?
The Potency was “inactive”.

For `Cn1cnc2c(F)c(Nc3ccc(Br)cc3Cl)c(C(=O)NOCCO)cc21`, which Potency is on record?
The Potency was “inactive”.

Which Potency does the source give for `O=C(Cl)c1cccc([N+](=O)[O-])c1` here?
The Potency was “inactive”.

With `CC(C)Nc1nc(N)nc(Cl)n1` as the molecule, how does the Potency read?
Its Potency is “inactive”.

With `O=C(O[C@@H](C(=O)O)[C@@H](OC(=O)c1ccccc1)C(=O)O)c1ccccc1` as the molecule, how does the Potency read?
Its Potency is “inactive”.

Which Potency does the source give for `NC1=NCC2c3ccccc3Cc3ccccc3N12` (configuration not stated) here?
The Potency was “inactive”.

For `CC1=NN(c2cc(Cl)c(S(=O)(=O)O)cc2Cl)C(=O)C1N=Nc1ccc(S(=O)(=O)O)cc1` (configuration not stated), which Potency is on record?
Its Potency is “inactive”.

Which Potency does the source give for `CCC(=O)c1ccc2c(c1)N(CCCN(C)C)c1ccccc1S2` here?
Its Potency is 29.8 µM (active).
